This note sets out measurements from PubChem BioAssay (NCI).

The nature of assay [1]: NCI Yeast Anticancer Drug Screen. Data for the rad50 strain (AID 155).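 Also: 0% = growth of vehicle-only cultures of the same strain.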 Particulars: S. cerevisiae rad50 strain growth inhibition; at 50.0 µM; active compounds read high. The gist of the method:
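Genetically altered yeast (DNA repair pathway); compound treatment; growth inhibition vs vehicle ctrl.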

The nature of assay [2]: NCI Yeast Anticancer Drug Screen. Data for the mec2-1 strain (AID 157). Particulars: S. cerevisiae mec2-1 strain, at 50.0 µM, active compounds read high. In short, it runs like this: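 Compounds were applied to mec2-1 yeast cells. Their growth was then compared with that of vehicle-treated cultures to give growth inhibition.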
The nature of assay [3]: NCI Yeast Anticancer Drug Screen. Data for the sgs1 mgt1 strain (AID 161).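 Also: 0% = growth of cultures given vehicle only.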 Particulars: S. cerevisiae sgs1 mgt1 strain, at 50.0 µM, active compounds read high. In short, it runs like this: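 Growth of a repair-deficient yeast mutant was monitored after compound treatment and expressed as inhibition relative to vehicle-treated cultures.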
Assay [4] in a line: NCI Yeast Anticancer Drug Screen. Data for the cln2 rad14 strain (AID 165).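 Also: 0% = growth equal to vehicle treated cultures.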 Particulars: S. cerevisiae cln2 rad14 strain, at 50.0 µM, active compounds read high. The gist of the method: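 Strain: cln2 rad14 yeast, altered in cell cycle control and DNA damage repair. Read-out: growth inhibition vs vehicle.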
Assay [5] can be described thus: NCI Yeast Anticancer Drug Screen. Data for the bub3 strain (AID 167). Particulars: S. cerevisiae bub3 mutant strain, at 50.0 µM, active compounds read high. In short, it runs like this: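 Yeast carrying a defined mutation is treated with each compound, and growth is compared with that of vehicle-exposed cells to give inhibition.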
Assay [6] can be described thus: NCI Yeast Anticancer Drug Screen. Data for the mlh1 rad18 strain (AID 175). Particulars: S. cerevisiae mlh1 rad18 strain growth inhibition; at 50.0 µM; active compounds read high. In short, it runs like this: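 A repair-deficient yeast strain is exposed to test compound, and growth is scored relative to vehicle-treated controls.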

Compounds without any hit were thinned out: in the full panel of roughly 79,000, 15% have a hit. Unmarked numbers belong to inactive results. Activity calls are given as the source filed them. Rule as the data show it: active = growth inhibition above about 70%; inactive = the rest.

Take `Nc1ncnc2c1ncn2[C@@H]1C[C@H]1CO`: the growth inhibition in assay [1] is -39.6%; in assay [2] it was 10.8%; in assay [3] it was -23.6%; in assay [4], 12.1%; in assay [5], 20.6%; in assay [6], -23.4%.

Take `Nc1ccccc1N`: the growth inhibition in assay [1] is -7.9%; in assay [2], -13.3%; in assay [3], 14.4%; in assay [4] it was -4.5%; in assay [5] it was -29.9%; in assay [6], -0.35%.

On to `CC(CCOS(C)(=O)=O)OS(C)(=O)=O` (stereo not drawn), for which the growth inhibition in assay [1] was 8.25%; in assay [2], -5.2%; in assay [3], 1.25%; in assay [4] it was -3.25%; in assay [5] it was 8.95%; in assay [6], -7.6%.

Take `CCCCCn1c(=O)c2cc3c(=O)n(CCCCC)c(=O)c3cc2c1=O`: the growth inhibition in assay [1] is 14.2%; in assay [2] it was 7.3%; in assay [3], 16.2%; in assay [4] it was -52.6%; in assay [5], 10%; in assay [6] it was -5.6%.

With `CCO/C=N\c1c(C#N)c(CC#N)nn1C`, the growth inhibition is -3.55% in assay [1]; -12% in assay [2]; -8.65% in assay [3]; -27.9% in assay [4]; -1.75% in assay [5]; -13.4% in assay [6].

On to `CCCCCc1nnc2n1N=C(c1ccc(Cl)cc1)CS2`, for which the growth inhibition is -26.6% in assay [1]; -13.9% in assay [2]; -2.5% in assay [3]; 4.1% in assay [4]; -17.6% in assay [5]; 3.5% in assay [6].

Take `O=C1OC(/C=C/c2ccccc2)=NC/1=C\c1ccccc1Cl`: the growth inhibition in assay [1] is 29.8%; in assay [2], 15.4%; in assay [3] it was 35%; in assay [4], 21.6%; in assay [5], 17.4%; in assay [6], 20.4%.

In the case of `O=C1CSC(c2ccccc2Br)N1c1nncs1` (stereo not drawn), the growth inhibition in assay [1] is -5.05%; in assay [2], -5.7%; in assay [3], 1.95%; in assay [4], 0.9%; in assay [5], 13.6%; in assay [6] it was 7.75%.

Consider `COc1cc(-c2ccc([NH2+][B-](F)(F)F)c(OC)c2)ccc1[NH2+][B-](F)(F)F`, for which the growth inhibition in assay [1] was 21.7%; in assay [2], -2.05%; in assay [3], 37.3%; in assay [4], 29.1%; in assay [5], 9.1%; in assay [6], 18.9%.

For the compound `C(=N\N1CCN(/N=C/c2cccc3ccccc23)CC1)/c1cccc2ccccc12`, the growth inhibition in assay [1] was 16.2%; in assay [2] it was 6.85%; in assay [3], 19%; in assay [4], 18.5%; in assay [5] it was -0.65%; in assay [6], 3.4%.

On to `c1ccc(CN2CCCCC2)nc1`, for which the growth inhibition in assay [1] was -12.9%; in assay [2], -20.7%; in assay [3], -11.1%; in assay [4], 10.6%; in assay [5] it was -10.2%; in assay [6], -10.2%.

Turning to `O=C(O)CCCC[P+](c1ccccc1)(c1ccccc1)c1ccccc1`, the growth inhibition is 21.1% in assay [1]; 7.8% in assay [2]; 13.5% in assay [3]; 7.5% in assay [4]; 35.3% in assay [5]; 27.8% in assay [6].

Regarding `COc1nc2n[nH]nc2c(=O)n1C`, the growth inhibition in assay [1] was -5.75%; in assay [2], -10.8%; in assay [3], -13.1%; in assay [4], 13.7%; in assay [5], -5.1%; in assay [6], -21.6%.

For `c1ccc2c3c([nH]c2c1)C1(CCCCC1)c1c([nH]c2ccccc12)C31CCCCC1`, the growth inhibition in assay [1] was -19.6%; in assay [2], 2.2%; in assay [3], -8.9%; in assay [4], 9.9%; in assay [5], -20.4%; in assay [6] it was -10.9%.

Turning to `CCC(OC(C)=O)c1ccccc1` (stereo not drawn), the growth inhibition in assay [1] was 12.8%; in assay [2] it was 17.2%; in assay [3], 11.5%; in assay [4] it was 6.45%; in assay [5], 27.4%; in assay [6], 1.5%.

`COc1cc(C2[C@H]3C(=O)N(c4ccc(Cc5ccc(N6C(=O)[C@@H]7ON(c8ccccc8)C(c8cc(OC)c(OC)c(OC)c8)[C@@H]7C6=O)cc5)cc4)C(=O)[C@H]3ON2c2ccccc2)cc(OC)c1OC` (stereo partly drawn): the growth inhibition in assay [1] was -2.25%; in assay [2], 5.2%; in assay [3], 3.75%; in assay [4], 27.5%; in assay [5], 25.9%; in assay [6], -6.3%.

Regarding `CC(NC(=O)C1CCCN1C(=O)OCc1ccccc1)C(=O)O` (stereo not drawn), the growth inhibition in assay [1] was -7.7%; in assay [2], 31.1%; in assay [3], -10.5%; in assay [4], 2.1%; in assay [5], -13.2%; in assay [6], -19.6%.

On to `O=S(=O)(c1ccc(Br)cc1)N1CCN(S(=O)(=O)c2ccc(Br)cc2)CC1`, for which the growth inhibition in assay [1] is -24.4%; in assay [2] it was -23.9%; in assay [3] it was -35.2%; in assay [4], -43.2%; in assay [5], -23.4%; in assay [6], -10.1%.

As to `Cc1ccc(C)c(CNC(=O)Nc2ccccc2Cl)c1`, the growth inhibition in assay [1] is 12.4%; in assay [2] it was -14.3%; in assay [3] it was -22.8%; in assay [4], 6.75%; in assay [5], 5.35%; in assay [6], -18.2%.

On to `NC(=S)N/N=C/c1cccc(CC(O)(C(F)(F)F)C(F)(F)F)n1`, for which the growth inhibition in assay [1] is 2.6%; in assay [2] it was 7.1%; in assay [3], 3.7%; in assay [4] it was -28.4%; in assay [5] it was -2.1%; in assay [6] it was 24%.

In the case of `CC(C)C1CCC(C)(C=O)C1` (stereo not drawn), the growth inhibition was -19.7% in assay [1]; -0.5% in assay [2]; -14.3% in assay [3]; -7.85% in assay [4]; -5.75% in assay [5]; -26.9% in assay [6].

On to `O=c1[nH]cnc2c1ncn2CCCc1ccccc1`, for which the growth inhibition in assay [1] is -1%; in assay [2], 7.5%; in assay [3], 2.8%; in assay [4], -69.6%; in assay [5], 3%; in assay [6], -17.1%.

For `CCN(CC)C(=O)Oc1cc(C)c([N+](C)(C)C)cc1C(C)C`, the growth inhibition in assay [1] is 10.1%; in assay [2] it was 6.7%; in assay [3] it was 13.2%; in assay [4], 17.8%; in assay [5], 24.6%; in assay [6] it was -27.7%.

Turning to `COC(=O)c1cc2ccc1OCC#CC#CCOc1ccc(cc1C(=O)OC)OCC#CC#CCO2`, the growth inhibition in assay [1] is -1.9%; in assay [2], 5.5%; in assay [3], 7.35%; in assay [4] it was 5.75%; in assay [5], -0.7%; in assay [6], 19.2%.

For `O=[N+]([O-])c1ccc(N=Nc2c(O)c3ccccc3c3ccccc23)c([N+](=O)[O-])c1`, the growth inhibition was 46.6% in assay [1]; 10.3% in assay [2]; 27.9% in assay [3]; 25.9% in assay [4]; 6.1% in assay [5]; 23.2% in assay [6].

As to `CCOc1ccccc1NC(=O)/C=C1\NC(=O)CS1`, the growth inhibition in assay [1] is -8.55%; in assay [2], -14.4%; in assay [3], 27.2%; in assay [4] it was 11.3%; in assay [5] it was -5.65%; in assay [6], 40.4%.

On to `COc1cc2cc(C)c(C)cc2cc1OC`, for which the growth inhibition is -5.8% in assay [1]; 13.7% in assay [2]; -4% in assay [3]; -22.9% in assay [4]; -21.9% in assay [5]; 5.65% in assay [6].

As for `COC(=O)CC1C2(C)C3=C(C)C(c4ccoc4)CC3OC2C2OC(=O)C3(C)C=CC(=O)C1(C)C23` (stereo not drawn), the growth inhibition is 85% (active) in assay [1]; 84.2% (active) in assay [2]; 79.2% (active) in assay [3]; 81% (active) in assay [4]; 82% (active) in assay [5]; 90.3% (active) in assay [6].

On to `O=C1C(CN2CCCCC2)CCC1CN1CCCCC1` (stereo not drawn), for which the growth inhibition in assay [1] is 23.9%; in assay [2], 15%; in assay [3], 30.8%; in assay [4] it was 9.95%; in assay [5], 14.1%; in assay [6] it was 51.5%.

In the case of `CC1(C)OC(=O)N=C1c1ccc(F)cc1`, the growth inhibition in assay [1] is -9.3%; in assay [2], 7.7%; in assay [3] it was -1.25%; in assay [4] it was 2%; in assay [5], -1.65%; in assay [6], 17.4%.

Regarding `O=C(O)CCSc1nc2ccccc2s1`, the growth inhibition in assay [1] was 1.2%; in assay [2] it was -9.85%; in assay [3], 2.75%; in assay [4], 0.3%; in assay [5] it was -14.2%; in assay [6], 19.1%.

As for `O=C(Nc1cccc([N+](=O)[O-])c1)C(=O)C(C(=O)c1ccccc1F)C1OC(=O)C2C=CC=CC21` (stereo not drawn), the growth inhibition in assay [1] is 5.5%; in assay [2], 15.9%; in assay [3], 16.1%; in assay [4] it was 11.7%; in assay [5], -32.9%; in assay [6], -19.9%.

In the case of `CC(C)CC(CC(C)C)OB(OC(CC(C)C)CC(C)C)OC(CC(C)C)CC(C)C`, the growth inhibition is -27.8% in assay [1]; -15.3% in assay [2]; -14.6% in assay [3]; 10.9% in assay [4]; -0.3% in assay [5]; -7.8% in assay [6].

For `CCOC1(C)Oc2cc3c(cc2C(c2cc(OC)c(OC)c(OC)c2)C1C)OCO3` (stereo not drawn), the growth inhibition in assay [1] is 12.4%; in assay [2], 1.55%; in assay [3], -6.75%; in assay [4], -29.4%; in assay [5] it was 1.4%; in assay [6], 32.5%.

`Cc1ccc2oc(=O)c3c(O)c4cccc(OC5OC(C)C6O[C@@H](c7ccccc7)OC6C5OC5OC(C)C(O)C(O)C5O)c4c4oc(=O)c1c2c34` (stereo partly drawn): the growth inhibition was 87.2% (active) in assay [1]; 89.7% (active) in assay [2]; 91.5% (active) in assay [3]; 83.6% (active) in assay [4]; 89.7% (active) in assay [5]; 75.4% (active) in assay [6].

Turning to `N#CCCOCC(COCCC#N)(COCCC#N)COCCC#N`, the growth inhibition in assay [1] was -11.9%; in assay [2], -24.4%; in assay [3], -7.55%; in assay [4], 10%; in assay [5], -12.9%; in assay [6] it was -2.25%.

Turning to `CN(c1ccc(C(=O)c2ccc(N(C)S(C)(=O)=O)cc2)cc1)S(C)(=O)=O`, the growth inhibition in assay [1] is -22.6%; in assay [2] it was -27.9%; in assay [3] it was -8.05%; in assay [4], -2.35%; in assay [5] it was 4.5%; in assay [6] it was -6.6%.

With `Nc1ccc(S(=O)(=O)N(CCO)CCO)cc1`, the growth inhibition in assay [1] is -2.65%; in assay [2], -28.2%; in assay [3], -20.9%; in assay [4], -6.95%; in assay [5] it was -18.8%; in assay [6], -12.3%.
